Experimental data as given in PubChem BioAssay (EPA / NIEHS).
Active and inactive are the calls of the source. Rule for the calls: active = hit-call score of the fitted dose curve at least 0.9, where 1 is the maximum; inactive = score below 0.9.

Legend:
Details in all cases: mRNA level, 48 h; actives raise or lower the signal
[1] = read-out: growth arrest and DNA damage 45 (GADD45A), GADD45A (gene 1647); test: LTEA_HepaRG_GADD45A: Life Technologies and Expression Analysis (LTEA) Assay for growth arrest and DNA damage 45 (GADD45A) using HepaRG (AID 2283458)
How it was run: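 Eight-point concentration-response in HepaRG cells: 48 h chemical exposure, 0.5% DMSO vehicle, top dose 100 uM. Normalized qRT-PCR mRNA readout with bidirectional fitting relative to DMSO.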

[2] = read-out: Forkhead box O3 (FOXO3), FOXO3 (gene 2309); test: LTEA_HepaRG_FOXO3: Life Technologies and Expression Analysis (LTEA) Assay for Forkhead box O3 (FOXO3) using HepaRG (AID 2283459)
How it was run: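 Gene-expression endpoint: FOXO3 transcript level by qRT-PCR in HepaRG cultures treated 48 h with chemicals up to 100 uM (half-log, 0.5% DMSO vehicle).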

[3] = read-out: ABC Transporter (ABCB1), ABCB1 (gene 5243); test: LTEA_HepaRG_ABCB1: Life Technologies and Expression Analysis (LTEA) Assay for ABC Transporter (ABCB1) using HepaRG (AID 2283460)
How it was run: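 Human liver HepaRG line treated 48 h with up to 100 uM compound (eight half-log points, 0.5% DMSO); ABCB1 mRNA change fitted bidirectionally against DMSO controls.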

[4] = read-out: growth arrest and DNA damage 45 (GADD45B), GADD45B (gene 4616); test: LTEA_HepaRG_GADD45B: Life Technologies and Expression Analysis (LTEA) Assay for growth arrest and DNA damage 45 (GADD45B) using HepaRG (AID 2283461)
How it was run: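 Values are bidirectional concentration-response fits against 0.5% DMSO controls. Underlying data: qRT-PCR mRNA levels in human HepaRG liver cells treated 48 h in serum-free induction medium, eight concentrations topping at 100 uM.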

[5] = read-out: ABC Transporter (ABCC3), ABCC3 (gene 8714); test: LTEA_HepaRG_ABCC3: Life Technologies and Expression Analysis (LTEA) Assay for ABC Transporter (ABCC3) using HepaRG (AID 2283462)
How it was run: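 Differentiated HepaRG liver cells receive test chemicals at eight concentrations (max 100 uM) for 48 h. Expression of ABCC3 is quantified by qRT-PCR against ACTB, GAPDH and POLR2A, and activity is fitted in both directions against the DMSO control.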

[6] = read-out: ABC Transporter (ABCB11), ABCB11 (gene 8647); test: LTEA_HepaRG_ABCB11: Life Technologies and Expression Analysis (LTEA) Assay for ABC Transporter (ABCB11) using HepaRG (AID 2283463)
How it was run: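 Using HepaRG cultures held in 0.5% DMSO, chemicals were tested at half-log dilutions from 100 uM for 48 h. Induction or suppression of ABCB11 mRNA, normalized to ACTB, GAPDH and POLR2A, was fitted bidirectionally against vehicle.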

[7] = read-out: ABC Transporter (ABCC2), ABCC2 (gene 1244); test: LTEA_HepaRG_ABCC2: Life Technologies and Expression Analysis (LTEA) Assay for ABC Transporter (ABCC2) using HepaRG (AID 2283464)
How it was run: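 Gene expression of ABCC2 was determined by qRT-PCR in HepaRG cells exposed 48 h to chemicals (highest 100 uM, half-log dilutions). Activity was fitted in both directions relative to 0.5% DMSO vehicle.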

[8] = read-out: Broad substrate specificity ATP-binding cassette transporter ABCG2 (Homo sapiens) (UniProt Q9UNQ0); test: LTEA_HepaRG_ABCG2: Life Technologies and Expression Analysis (LTEA) Assay for ABC Transporter (ABCG2) using HepaRG (AID 2283465)
How it was run: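 Gene expression of ABCG2 in HepaRG liver cells is quantified by qRT-PCR following 48 h exposure across an eight-point series topping at 100 uM. Values come from bidirectional fitting relative to DMSO vehicle.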

[9] = read-out: ATP-citrate lyase (ACLY), ACLY (gene 47); test: LTEA_HepaRG_ACLY: Life Technologies and Expression Analysis (LTEA) Assay for ATP-citrate lyase (ACLY) using HepaRG (AID 2283466)
How it was run: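 ACLY expression changes in human HepaRG liver cells are quantified by qRT-PCR after 48 h exposure to test chemicals (maximum 100 uM, half-log steps). Values are fitted in both directions relative to 0.5% DMSO vehicle.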

[10] = read-out: Peroxisomal acyl-coenzyme A oxidase 1 (ACOX1) gene, ACOX1 (gene 51); test: LTEA_HepaRG_ACOX1: Life Technologies and Expression Analysis (LTEA) Assay for Peroxisomal acyl-coenzyme A oxidase 1 (ACOX1) gene using HepaRG (AID 2283467)
How it was run: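 Human HepaRG hepatic cultures, 48 h treatment with test chemicals up to 100 uM. ACOX1 expression read by qRT-PCR relative to 0.5% DMSO vehicle.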

[11] = read-out: Alkaline Phosphatase, Placental (ALPP) gene, ALPP (gene 250); test: LTEA_HepaRG_ALPP: Life Technologies and Expression Analysis (LTEA) Assay for Alkaline Phosphatase, Placental (ALPP) gene using HepaRG (AID 2283468)
How it was run: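 Expression of ALPP was quantified by qRT-PCR against three housekeeping genes in human HepaRG cultures treated for 48 h with an eight-point concentration series up to 100 uM. Activity in either direction was fitted relative to 0.5% DMSO.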

[12] = read-out: Bcl-2 (BAD) gene, BAD (gene 572); test: LTEA_HepaRG_BAD: Life Technologies and Expression Analysis (LTEA) Assay for Bcl-2 (BAD) gene using HepaRG (AID 2283469)
How it was run: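 Activity values reflect up- or down-regulation of BAD mRNA in human HepaRG hepatic cells treated 48 h in serum-free medium, with eight-point half-log dosing capped at 100 uM and 0.5% DMSO vehicle.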

[13] = read-out: Bcl-2 (BAX) gene, BAX (gene 581); test: LTEA_HepaRG_BAX: Life Technologies and Expression Analysis (LTEA) Assay for Bcl-2 (BAX) gene using HepaRG (AID 2283470)
How it was run: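 Human HepaRG cells treated in duplicate for 48 h across eight concentrations (max 100 uM, 0.5% DMSO); BAX expression measured by qRT-PCR.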

[14] = read-out: adenosine kinase (ADK) gene, ADK (gene 132); test: LTEA_HepaRG_ADK: Life Technologies and Expression Analysis (LTEA) Assay for adenosine kinase (ADK) gene using HepaRG (AID 2283471)
How it was run: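 Following 48 h exposure of HepaRG cells in 0.5% DMSO (top concentration 100 uM, duplicate wells), ADK mRNA induction or suppression was measured by qRT-PCR, normalised to ACTB/GAPDH/POLR2A, and fitted bidirectionally relative to vehicle.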

[15] = read-out: BCL2L11 (gene 10018); test: LTEA_HepaRG_BCL2L11: Life Technologies and Expression Analysis (LTEA) Assay for Bcl-2 (BCL2L11) gene using HepaRG (AID 2283473)
How it was run: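 Cells were plated, cultured 48 h, switched to serum-free induction medium, then dosed in duplicate for 48 h at eight half-log concentrations up to 100 uM. Lysates underwent RNA isolation and TaqMan qRT-PCR; gain or loss versus DMSO was fitted.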

[16] = read-out: Apolipoprotein A-V (APOA5) gene, APOA5 (gene 116519); test: LTEA_HepaRG_APOA5: Life Technologies and Expression Analysis (LTEA) Assay for Apolipoprotein A-V (APOA5) gene using HepaRG (AID 2283474)
How it was run: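 Human liver HepaRG cells are treated 48 h with test chemicals (100 uM top, half-log dilutions, 0.5% DMSO). APOA5 mRNA induction or loss is measured by qRT-PCR relative to vehicle.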

[17] = read-out: Apoptosis regulator Bcl-2 (Homo sapiens) (UniProt P10415); test: LTEA_HepaRG_BCL2: Life Technologies and Expression Analysis (LTEA) Assay for Bcl-2 gene using HepaRG (AID 2283475);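 note: BCL2 transcript by TaqMan qRT-PCR normalised to ACTB GAPDH and POLR2A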
How it was run: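 Each chemical was tested in duplicate on HepaRG cultures held in serum-free induction medium for 48 h, highest concentration 100 uM with half-log dilutions. Transcript levels came from multiplexed qRT-PCR, normalised to housekeeping genes; activity was scored in either direction relative to DMSO.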

[18] = read-out: Bcl-2 (BID) gene, BID (gene 637); test: LTEA_HepaRG_BID: Life Technologies and Expression Analysis (LTEA) Assay for Bcl-2 (BID) gene using HepaRG (AID 2283476)
How it was run: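 Assay used HepaRG hepatic cells treated 48 h in serum-free medium with half-log dilutions from 100 uM. Endpoint: BID mRNA, qRT-PCR, normalized to ACTB/GAPDH/POLR2A.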

[19] = read-out: Caspase-3 (Homo sapiens) (UniProt P42574); test: LTEA_HepaRG_CASP3: Life Technologies and Expression Analysis (LTEA) Assay for cysteine-aspartic acid protease (CASP3) using HepaRG (AID 2283477)
How it was run: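 In HepaRG liver cells dosed for 48 h at up to 100 uM (eight-point, duplicate), CASP3 expression changes are scored by qRT-PCR. Activity is fitted in both directions with 0.5% DMSO as baseline.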

[20] = read-out: Alpha-fetoprotein (AFP) gene, AFP (gene 174); test: LTEA_HepaRG_AFP: Life Technologies and Expression Analysis (LTEA) Assay for Alpha-fetoprotein (AFP) gene using HepaRG (AID 2283472);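 for AC50: AFP transcript by TaqMan qRT-PCR normalized to ACTB GAPDH and POLR2A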
How it was run: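 Measures AFP mRNA change in HepaRG after 48 h chemical exposure (8 half-log concentrations, highest 100 uM, 0.5% DMSO). Fold change relative to DMSO, fitted in both directions.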

Measured: AC50

Chain of Caspase-3 (Homo sapiens) (P42574 whole entry, looked up): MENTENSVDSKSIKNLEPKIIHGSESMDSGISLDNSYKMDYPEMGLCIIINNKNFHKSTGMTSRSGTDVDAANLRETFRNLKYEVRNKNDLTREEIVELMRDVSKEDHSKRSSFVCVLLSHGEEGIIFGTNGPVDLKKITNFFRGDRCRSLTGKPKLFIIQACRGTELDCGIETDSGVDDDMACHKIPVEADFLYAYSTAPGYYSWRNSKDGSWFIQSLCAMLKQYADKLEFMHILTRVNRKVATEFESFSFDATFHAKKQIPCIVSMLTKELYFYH
Chain of Broad substrate specificity ATP-binding cassette transporter ABCG2 (Homo sapiens) (Q9UNQ0 whole entry, looked up): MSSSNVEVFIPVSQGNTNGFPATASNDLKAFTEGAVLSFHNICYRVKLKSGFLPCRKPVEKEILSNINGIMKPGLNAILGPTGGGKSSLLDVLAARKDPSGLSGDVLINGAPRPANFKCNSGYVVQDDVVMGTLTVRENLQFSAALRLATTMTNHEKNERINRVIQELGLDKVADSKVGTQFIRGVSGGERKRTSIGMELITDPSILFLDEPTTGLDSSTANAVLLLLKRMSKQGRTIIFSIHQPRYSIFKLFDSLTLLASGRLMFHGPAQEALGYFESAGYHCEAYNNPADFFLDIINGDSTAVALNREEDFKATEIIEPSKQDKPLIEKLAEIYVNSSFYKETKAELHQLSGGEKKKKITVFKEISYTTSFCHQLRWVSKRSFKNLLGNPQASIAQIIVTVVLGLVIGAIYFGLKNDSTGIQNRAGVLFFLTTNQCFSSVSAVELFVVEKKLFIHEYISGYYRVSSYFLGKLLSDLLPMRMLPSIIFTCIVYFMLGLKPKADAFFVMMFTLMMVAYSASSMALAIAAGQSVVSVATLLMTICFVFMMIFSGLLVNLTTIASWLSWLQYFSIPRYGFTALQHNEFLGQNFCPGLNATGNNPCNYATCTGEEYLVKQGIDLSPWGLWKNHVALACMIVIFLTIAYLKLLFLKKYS
Chain of Apoptosis regulator Bcl-2 (Homo sapiens) (P10415 whole entry, looked up): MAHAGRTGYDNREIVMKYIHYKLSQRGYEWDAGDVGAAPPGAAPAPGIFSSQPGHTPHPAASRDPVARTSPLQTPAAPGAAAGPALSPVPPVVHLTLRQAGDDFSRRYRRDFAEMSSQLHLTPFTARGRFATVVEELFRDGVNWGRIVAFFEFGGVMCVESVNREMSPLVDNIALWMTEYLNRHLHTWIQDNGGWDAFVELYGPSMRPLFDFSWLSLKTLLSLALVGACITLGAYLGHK

CC(C)(C)c1cccc(C(C)(C)C)c1O
not listed: [20]
inactive: all other assays above

O=[N+]([O-])c1ccc(O)cc1
inactive: all assays above

CN(C)C=O
inactive: all assays above

CCCCCCCCCCCCCCCS(=O)(=O)Oc1ccccc1
active: [3] 13.3 µM | [7] 11.2 µM
inactive: all other assays above

c1ccc2c(c1)ccc1ccccc12
active: [7] 9.92 µM | [8] 9.4 µM
inactive: all other assays above

OCCC(F)(F)C(F)(F)C(F)(F)C(F)(F)C(F)(F)C(F)(F)C(F)(F)C(F)(F)F
not listed: [20]
inactive: all other assays above

c1ccc2cc3c(ccc4ccccc43)cc2c1
active: [2] 6.54 µM | [3] 13.2 µM | [4] 20.1 µM | [6] 14.6 µM | [10] 18.8 µM | [15] 7.02 µM | [16] 15.9 µM
not listed: [20]
inactive: all other assays above

OC1CCCCC1
not listed: [20]
inactive: all other assays above

C[C@@H]1C[C@H]2[C@@H]3CCC4=CC(=O)C=C[C@]4(C)[C@@]3(F)[C@@H](O)C[C@]2(C)[C@@]1(O)C(=O)COP(=O)(O)O
not listed: [20]
inactive: all other assays above

CC(C)(C)c1cc(C(C)(C)C)c(O)c(C(C)(C)C)c1
active: [7] 50 µM | [8] 20.9 µM | [20] 39.8 µM
not listed: [5]
inactive: all other assays above

OCCC(F)(F)C(F)(F)C(F)(F)C(F)(F)C(F)(F)C(F)(F)F
not listed: [20]
inactive: all other assays above

CCCCC(CC)COC(=O)CCCCC(=O)OCC(CC)CCCC (stereo unspecified)
not listed: [20]
inactive: all other assays above

Oc1cccc(O)c1
not listed: [20]
inactive: all other assays above
